SRC2 inh: inhibits human steroid receptor coactivator 2; HEK293 GAL4-SRC2 luciferase reporter, luminescence; inhibition, % at 9 µM; actives 0.17% (n = 370,000); AID 651957;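 active = inhibition above the mean inhibition of all tested compounds plus 3 SD, set per campaign, cut at about 52% in these data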;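 also: 0% = DMSO treated cells and 100% = cells given Gossypol at 36 µM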
SRC1 inh: inhibits human SRC1 coactivator. inhibition, % at 3.6 µM. actives 0.12% (n = 360,000). AID 588354. HEK293 GAL4-SRC1 luciferase reporter, luminescence;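 active = inhibition above the campaign mean plus 3 SD, with each screening campaign given its own cutoff, cut at about 60% in these data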;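 also: 0% = DMSO treated cells and 100% = gossypol at 36 µM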
NR2F2 inh: inhibitors of human COUP-TFII (NR2F2); P24468; HEK293T NGFI-A luciferase reporter, luminescence; inhibition, % at 8.6 µM; actives 0.7% (n = 370,000); AID 686940;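 active = inhibition above a per-plate cutoff, mean inhibition of test wells between control levels plus 3 SD, cut at about 38% in these data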;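 also: cells cotransfected with COUP-TFII expression vector driving the NGFI-A reporter; 0% = median of COUP-TF2 test wells and 100% = reporter-only cells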
Gli-Sufu antag: antagonists of Gli-Sufu signaling; AID 588413; Sufu-KO-LIGHT fibroblasts, Gli luciferase reporter luminescence; inhibition, % at 5 µM; actives 0.74% (n = 340,000);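 active = inhibition above about 55%, limit read from the data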;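 also: 0% = DMSO-treated cells and 100% = wells with medium but no cells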
NR5A2 inv ag: inverse agonists of human LRH-1 (NR5A2) | O00482 | HEK293T StAR-luciferase reporter, LRH-1 transfected, 24 h | inhibition, % at 3.6 µM | actives 0.13% (n = 360,000) | AID 602396;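 active = inhibition above the mean inhibition of all tested compounds plus 3 SD, cut at about 73% in these data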;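 also: 0% = DMSO wells and 100% = reporter-only cells lacking LRH-1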
NCOA3 inh: inhibits human SRC3 coactivator. Q9Y6Q9. HEK293 GAL4-SRC3 luciferase reporter, luminescence. inhibition, % at 3.6 µM. actives 0.17% (n = 360,000);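 active = inhibition above a per-campaign cutoff, the mean of all compounds plus 3 SD, cut at about 60% in these data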;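 also: 0% = DMSO-treated cells and 100% = gossypol-treated cells at 36 µM; higher means less SRC3-driven luciferase light from the GAL4 reporter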
Numbers without * were called inactive; / = not tested or not shown. Rows were chosen to be rich in hits. Some 1.3% of all compounds tested hit in one or more screens of this group.

SMILES	SRC2 inh	SRC1 inh	NR2F2 inh	Gli-Sufu antag	NR5A2 inv ag	NCOA3 inh
CC(=NNC(=S)N1CCCCC1)c1ccccn1	-29	48	-8	/	54	25
O=C1CN(C(=O)NCCC(=O)NC2CCCCC2)c2ccccc2N1	-22	-2	2	-16	1	3
COC(=O)C1=C(C)N(Cc2cccc(C(F)(F)F)c2)C(=NCc2cc(OC)c(OC)c(OC)c2)NC1c1cccc(Cl)c1 (stereo not drawn)	-29	/	-6	/	/	/
CC(/C=N/n1c(-c2cccnc2)n[nH]c1=S)=C\c1ccccc1	-3	21	0	-11	-11	9
C/C(=N\NC(=O)c1nnn(-c2nonc2N)c1C(C)C)c1ccncc1	21	-3	-5	4	7	5
COC(=O)[C@]12C[C@H](CC(=O)NCC34CC5CC(CC(C5)C3)C4)C(=O)N(CCC3=CCCCC3)C1=C[C@H](COCc1ccccc1)O[C@@H]2C	-14	/	3	/	/	/
CCCCNc1ccc2c(c1)OC[C@@H](Cc1ccccc1)NS2(=O)=O	4	/	4	/	/	/
Clc1ccc(CSc2nnc(Cn3cnc4ccccc43)o2)cc1	16	1	63*	34	17	20
C=CCN1C(=O)[C@@H](CC(=O)NCc2ccc(C)o2)[C@]2(C(=O)OCC)CCCCC/C=C/12	-20	/	2	/	/	/
Cc1cccc(N/C(N)=N/c2nc(C(F)(F)F)cc(C(F)(F)F)n2)c1	-11	-9	8	6	-12	20
O=C(CSc1nc(-c2cccs2)cc(C(F)(F)F)n1)Nc1cc(OCC(F)(F)C(F)F)cc([N+](=O)[O-])c1	-7	76*	-2	10	-32	13
CCC(=O)Nc1cccc(C(=O)/C=C/c2cc(Br)ccc2OC)c1	64*	49	10	-21	73*	79*
OCCCNc1cc(-c2ccnc(Nc3cccc(Cl)c3)n2)ccn1	65*	86*	60*	75*	96*	87*
CC(=O)NC(c1ccc(Cl)cc1Cl)c1ccc2cccnc2c1O (stereo not drawn)	23	40	-9	87*	88*	23
CCN1/C(=C/C=C/c2sc3ccccc3[n+]2CC)Sc2ccccc21	/	18	/	91*	55	48
COC(=O)c1cc2c(c3c4cc(OC)ccc4n(S(=O)(=O)c4ccc(C)cc4)c13)C(=O)N(C)C2	-17	/	-1	/	/	/
NC(=O)c1cc2ccncc2c2ccccc12	56*	82*	37	-19	42	65*
Cc1csc2ncnc(N3CCN(S(=O)(=O)c4cccc(C(F)(F)F)c4)CC3)c12	10	11	-7	68*	10	-2
CC(=NNC(=S)N1CCCCC1)c1cccc(C)n1	-29	-4	3	12	-12	24
CCCCCCCCCn1c2c(c(=N)c3c1CCC3)CCC2	/	71*	/	94*	97*	81*
Cc1ccnc2c1ccc1c(C)ccnc12	/	77*	/	91*	93*	75*
O=C(O)COc1ccc(-c2nccc(-c3ccccn3)n2)cc1	67*	10	41*	18	10	10
C=CCn1c(C)cc(C(=O)CN2C(=O)c3ccccc3S2(=O)=O)c1C	/	87*	/	89*	88*	88*
O=C(C1CCN(Cc2ccc(F)cc2)CC1)N(CCO)Cc1ccccc1	-7	-10	-4	5	-8	-32
CCCc1sc(N/N=C/c2ccccn2)nc1-c1ccc(F)cc1	/	-31	/	60*	-14	0
SMILES	SRC2 inh	SRC1 inh	NR2F2 inh	Gli-Sufu antag	NR5A2 inv ag	NCOA3 inh
CCc1nc(CN2CCCC(C(=O)Nc3ccc(-c4cccc(OC)c4)cc3)C2)c(C)[nH]1 (stereo not drawn)	-28	-19	-11	/	-6	-31
Cc1ccc(S(=O)(=O)N2CCN(c3ccc(N4CCOCC4)nn3)CC2)cc1[N+](=O)[O-]	21	-6	10	5	-6	12
O=C(CCCN1C(=O)/C(=C/c2ccccc2Cl)SC1=S)NNC(=O)c1ccc(Cl)cc1	58*	19	15	17	6	12
COc1ccc(C(=O)C(CN2CCCC2)c2ccccc2)cc1 (stereo not drawn)	44	18	-35	18	-1	22
O=[N+]([O-])c1ccc(OC[C@@H](O)CN2CCC(C(O)(c3ccccc3)c3ccccc3)CC2)c(Cl)c1	11	/	0	/	/	/
COc1ccc(Br)cc1C(=O)Nc1cccc(-c2nnc(-c3ccco3)o2)c1	2	1	-25	71*	0	18
